What was measured:
Test in all cases: PBM binding z-score (relative to random genomic background probes); higher = stronger binding; sequences stand for … in GC…GCGATTGACAGCGTAGAATGAAGG
[1] = system: FXR:RXRa (NR concentration 270 nM, RXRa partner concentration 90 nM)
Outline: (§1)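 Custom Agilent 4×180K protein-binding microarrays carried double-stranded probes, each with a 34-nt variable region. These regions held direct-repeat seeds, single-nucleotide variants, half-site ablations and random human genomic background sequences. Ligand-free nuclear receptor dimers were incubated on the arrays for 1 h, antibodies against each partner (one per run) detected binding, and scanned fluorescence was regression-normalized. Binding z-scores take the random background probes as reference.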

[2] = system: LXRa:RXRa (NR concentration 270 nM, RXRa partner concentration 90 nM)
Outline: as §1

[3] = system: LXRa homodimer (NR concentration 270 nM)
Outline: as §1

[4] = system: LXRb:RXRa (NR concentration 270 nM, RXRa partner concentration 90 nM)
Outline: as §1

[5] = system: LXRb homodimer (NR concentration 270 nM)
Outline: as §1

[6] = system: PPARa:RXRa (NR concentration 270 nM, RXRa partner concentration 90 nM)
Outline: as §1

[7] = system: PPARg:RXRa (NR concentration 180 nM, RXRa partner concentration 90 nM)
Outline: as §1

[8] = system: PPARg:RXRa 270nM:90nM, anti-RXR (NR concentration 270 nM, RXRa partner concentration 90 nM)
Outline: as §1

[9] = system: PPARg:RXRa 30nM:10nM, anti-RXR (NR concentration 30 nM, RXRa partner concentration 10 nM)
Outline: as §1

[10] = system: PPARg:RXRa 90nM:30nM, anti-RXR (NR concentration 90 nM, RXRa partner concentration 30 nM)
Outline: as §1

[11] = system: PPARg:RXRa DBDmut IVT, anti-RXR (DBD mutation: RXRa K156A/R161A, NR concentration 270 nM, RXRa partner concentration 90 nM)
Outline: as §1

[12] = system: PPARg:RXRa IVT, anti-PPARg (NR concentration 270 nM, RXRa partner concentration 90 nM)
Outline: as §1

[13] = system: PPARg DBDmut:RXRa IVT, anti-PPARg (DBD mutation: PPARg1 K132A/R137A, NR concentration 270 nM, RXRa partner concentration 90 nM)
Outline: as §1

[14] = system: PPARg DBDmut IVT, anti-PPARg (DBD mutation: PPARg1 K132A/R137A, NR concentration 270 nM)
Outline: as §1

[15] = system: PPARg homodimer (NR concentration 180 nM)
Outline: as §1

[16] = system: PXR:RXRa (NR concentration 270 nM, RXRa partner concentration 90 nM)
Outline: as §1

[17] = system: PXR homodimer (NR concentration 270 nM)
Outline: as §1

[18] = system: RARa:RXR (NR concentration 270 nM, RXRa partner concentration 90 nM)
Outline: as §1

[19] = system: RARa homodimer (NR concentration 270 nM)
Outline: as §1

[20] = system: RARb:RXRa (NR concentration 270 nM, RXRa partner concentration 90 nM)
Outline: as §1

Sequence	PBM binding z-score [1]	PBM binding z-score [2]	PBM binding z-score [3]	PBM binding z-score [4]	PBM binding z-score [5]	PBM binding z-score [6]	PBM binding z-score [7]	PBM binding z-score [8]	PBM binding z-score [9]	PBM binding z-score [10]	PBM binding z-score [11]	PBM binding z-score [12]	PBM binding z-score [13]	PBM binding z-score [14]	PBM binding z-score [15]	PBM binding z-score [16]	PBM binding z-score [17]	PBM binding z-score [18]	PBM binding z-score [19]	PBM binding z-score [20]
TCTTGGAGATCAGCAGGTTAAGAAAGCTGGCCAA	0.173	-0.0127	-0.38	0.0269	-0.539	0.752	-0.546	0.883	2.2	1.52	1.35	-0.4	-0.469	-0.467	-0.281	0.203	-0.366	0.266	0.00806	0.0526
TTACCAAGGTGAGGTGAGGTCGTTGATCCAACTC	2.75	1.64	-0.251	1.2	-0.802	2.03	0.585	1.25	0.427	0.705	1.36	2.9	-0.05	-0.0548	0.645	4.64	0.773	2.2	-0.25	1.93
TAATATAGGTAAACAGGTGAAAGTCCGTAAGTTA	0.323	0.622	0.406	0.745	0.296	3.34	5.42	4.89	2.54	4.16	6.47	6.56	2.22	1.8	2.01	0.69	0.586	1.12	1.5	0.768
CCTCGGAGGACAGAGGGTCAGAGCTGTCCGCTTT	0.828	0.75	-0.594	0.328	-1.2	1.2	-0.24	0.834	-0.79	-0.115	-0.421	0.141	-1.61	-1.81	0.33	0.62	-0.49	1.14	-0.305	2.22
CCTATTAGTTGACCATAAGGGCAACCGAAGCTCG	1.08	0.988	0.64	0.736	0.554	0.977	0.556	0.931	-0.00379	1.03	0.774	0.558	0.33	0.387	1.7	1	0.754	1.37	1.39	1.7
CGTCCAAGGTCAGAGGTCAGTGAAGAGATGACGG	6.67	5.39	1.56	4.73	0.465	6.09	8.26	6.86	5.6	7.06	2.44	4.65	0.388	-0.499	3.51	5.72	1.13	7.11	0.938	5.55
ATCTCTAGGTAACAAATTCAGTGAAAGAGAGGAC	0.723	0.714	0.441	0.288	1.15	0.552	0.558	0.598	0.83	0.732	2.5	2.57	1.67	1.65	0.744	0.225	0.486	0.657	1.4	0.701
CCGACTGGGGCATAAGGTTACCATCAGCCAGCCC	0.308	1.43	-0.15	0.516	-1.51	1.9	2.3	2.99	1.18	2.32	2.93	3.1	-0.916	-1.26	0.425	0.317	-0.375	1.06	-0.135	1.37
TCTATTAGTTGAAGGGCAACCGTCGAGTCCGTTT	0.742	0.933	0.368	0.792	0.191	0.493	-0.355	2.08	3.65	2.84	2.35	0.992	0.699	1.21	0.883	0.735	0.911	0.24	1.09	1.63
CCTTACGGGTCACTCCAGGATATAGCATCGGAGT	4.88	5.8	0.346	2.94	0.014	4.08	3.39	3.49	1.08	2.48	2.53	2.97	0.582	-0.0388	1.51	3.13	0.912	2.84	0.759	3.4
AGCATGAGGTTAAGATCAGGGAAACAGAATACAT	1.97	2.02	0.07	1.75	0.151	3.06	1.14	1.04	0.357	0.819	0.0322	0.624	0.52	-0.142	0.333	1.23	0.477	2.07	0.813	2.02
TCATATAGGTAAAGCTGAAAGTCGAACGATATGA	0.358	0.331	-0.286	0.366	-0.268	0.995	0.806	1.97	3.45	2.72	3.57	2.35	0.591	1.09	-0.748	0.2	-0.49	0.193	-0.464	0.205
ACTAGTTGGTCAGCTGAAGTCACACACAATTCGG	-0.0902	-0.0916	0.115	0.118	0.19	-0.0344	0.754	0.0912	-0.0266	0.0351	0.924	0.828	0.539	0.649	0.462	-0.105	-0.357	0.136	0.213	0.828
TCTAGTTGGTCACAGAGGTCACACACGACGGGTA	4.73	4.98	3.92	4.46	1.51	4.84	4.45	5.18	4.12	5.26	2.85	4.35	1.86	0.876	6.9	5.58	2.89	6.16	4.36	4.28
ATCGAAAGGTCGACAAGGTGAGTATACACCGTTT	4.68	3.45	0.283	3	0.522	4.41	2.79	3.21	1.2	2.21	0.456	1.98	1.72	1.65	1.43	2.86	0.683	3.78	0.202	4.02
ATCTCTAGGTAACCAAGTTCAGTGAGTGCCGAAC	0.417	0.863	0.949	0.855	0.746	1.04	0.34	0.67	-0.0594	0.338	3.88	2.77	0.349	0.828	0.761	2.12	3.09	0.548	0.845	1.21
GCTAGCAGGCCATTTGGGTCAATCAATGACGGGC	0.192	0.264	-0.476	0.271	-0.737	1.4	0.636	0.364	-1.07	-0.156	1.77	1.92	-1.29	-0.902	-0.569	0.511	0.261	0.95	-0.573	1.3
ATATGTAGGTCACATCCGGGTCATTCAGGCTATG	4.9	5.58	3.31	4.45	1.88	5.8	9.18	7.48	5.41	7.3	8.71	8.92	2.83	2.12	3.45	5.25	2.96	5.31	0.84	4.34
AGCACGAGGGCACGCTGAGTTGATAGCAGAGTAG	0.941	0.602	-0.669	0.23	-1.28	1.61	1.22	0.752	-0.187	0.162	2.09	2.17	0.0423	-0.669	0.0355	1.32	0.313	0.919	-0.335	2.59
TTCCCAAGGTGAAGGTCGTTGATCCCTCTGTAGA	2.26	2.23	-0.0326	1.74	-0.362	2.26	0.674	1.81	0.663	1.37	0.771	2.06	-0.218	-0.23	1.17	1.5	0.155	1.78	-0.438	2.2
ATAAGTAGGTTACATCCGGGTCATTCAGGCTATG	2.43	4.37	1.57	2.84	1.24	4.53	6.68	5.15	3.19	4.37	7.68	7.66	4.25	3.55	2.34	3.51	2.42	3.58	1.79	2.26
CGTCAAAGTTCAACTAAGGCAACGTAAAGCACGC	6.41	6.09	3.57	3.9	1.79	4.93	4.8	5.53	1.96	4.18	0.00616	2	0.22	-0.059	3.19	4.83	4.13	3.62	1.59	5.21
TAGCCTAGGTCAGATCGGGCCAGTATGCGCTATA	2.71	1.19	-0.503	0.727	-0.424	1.73	0.328	0.593	-0.423	0.0994	0.347	1.3	-0.699	-0.549	-0.654	0.891	-0.704	0.898	-0.754	3.16
GCTATTAATTGAAAGGGCAACCGAATGATTCTCG	0.000102	0.439	1.02	0.408	-0.192	1.08	0.608	0.921	-0.0129	0.592	0.162	0.122	-0.051	-0.0832	1.66	0.52	1.04	0.517	2.31	2.02
ACACACAGGTGATGAAGGTAACTCAGGCTATCAT	-0.0193	0.147	0.256	-0.0371	-0.0459	0.299	0.913	0.223	0.238	0.167	0.704	1.02	0.73	0.679	0.0611	-0.0363	0.251	0.28	0.957	0.355
TGACAAAGTTCAAAGGTAACGTAAGTATCCACAC	6.96	6.05	3.28	4.68	1.41	5.69	6.2	6.28	2.97	5.43	-0.278	2.4	1.51	0.842	2.31	5.44	2.44	6.2	1.36	5.01
CTCGAAAGGTCGTGCTCAGGTGAGTAAACCAAAC	5.29	3.87	0.151	3.25	0.181	4.92	2.7	4.18	0.732	2.6	0.815	1.96	0.213	0.0254	1.55	3.34	0.175	4.18	0.14	3.98
TCTCGGAGGACACGAAAGGTCAGAGCACGACATC	2.91	3.73	3.12	3.29	0.0344	3.63	1.64	2.76	2.25	2.42	1.29	1.57	0.69	-0.292	4.15	4.24	0.7	4.89	2.34	4.09
TCTAGTTGGTCACGGAGGTCACACTCGACGGGTA	3	3.28	2.58	3.06	0.84	3.75	2.84	3.93	3.54	3.5	2.74	4.57	1.32	0.684	2.95	4.31	1.37	4.2	1.39	3.91

From the supplement of paper PMC6555819
